These results are taken from PubChem BioAssay (NCI).

The structures appear in SMILES notation. This is part of a sample that, as a whole, favours compounds with a hit. Of some 83,000 tested, about 20% had one in any assay.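 Negative percent growth values reflect cell death: -40 means 40% of the cells present at the start died, and -100 means all died.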 Unmarked numbers belong to inactive results. Active and inactive are the calls of the source. Rule for the calls: active = growth percent below 10; inactive = the rest.

The first assay concerns 786-0 renal. As to the kind of experiment: NCI-60 one-dose screen, 48 h (100 = growth as untreated, 0 = no growth, -100 = all killed). The conditions noted are these: 10 µM.
`COc1ccc(-n2nnc3c(sc4ccccc43)c2=O)cc1`: the growth was 21.4%.
In the case of `COc1ccc(Cn2cc3c(c2-c2cc(OC)c(OC)c(OC)c2)CCc2cnoc2-3)cc1[N+](=O)[O-]`, the growth is 34.3%.
Turning to `Nc1ncc(-c2ccc(C(F)(F)F)cc2)c(NC2CCCCCC2)n1`, the growth was 51.3%.
For `CC(C)(C)CC(C)(C)c1ccc(O)c(Cc2ccc(Cl)cc2Cl)c1`, the growth was -92.8% (active).
In the case of `CC(=O)Nc1ccc2c(c1)C(N1CC3CCC(CC3)C1)c1ccccc1-2` (stereo not drawn), the growth was 92.5%.
As to `COc1cccc2c1C(=O)c1c(O)c3c(c(O)c1C2=O)C[C@@](O)(C(=O)COC(=O)c1cccnc1)C[C@@H]3OC1CC(N)C(O)C(C)O1` (stereo partly drawn), the growth is 3.23% (active).
The same measure, in the same setting: the figure for `O=C(CCl)N1c2ccccc2Sc2ccc3ccccc3c21` is -62.8% (active); for `CCOc1nc(-c2ccccc2)cc2c(O)c(C(=O)NC(C)C)[nH]c(=O)c12` it is 112%; for `CN1/C(=C\C(I)C(I)C2=[N+](C)c3ccccc3C2(C)C)C(C)(C)c2ccccc21` (stereo not drawn) it is 23.2%.
Same read-out and setting: the figure for `COc1ccc(-c2csc(NC(=O)CO[N+](=O)[O-])n2)cc1` is 113%; for `CCCCc1ccc(NC(=O)N(CCCl)N=O)cc1` it is 94.2%; for `CCCCOCCOCCOCc1cc2c(cc1Br)OCO2` it is 100%.
For `Nc1nc2c(ncn2C2OC3COP(=O)(O)OC4C(COP(=O)(O)OC2C3O)OC(n2cnc3c(N)ncnc32)C4O)c(=O)[nH]1` (stereo not drawn), the growth is 103%.
On the same count and under the same terms, the figure for `O=[N+]([O-])c1ccc(-c2nc(-c3ccccc3)c(-c3ccccc3)n2-c2ccccc2)cc1` is 57.3%; for `O=C1CC[C@@H](C(=O)N[C@H]2CSSC[C@@H](C(=O)N/C=C/c3ccc(O)cc3)NC(=O)[C@H](Cc3ccccc3)NC(=O)[C@@H]3CCCN3C(=O)[C@@H]3CCCN3C2=O)N1` it is 118%.
The same measure, in the same setting: the figure for `CCCCCc1cc[n+](CC(=O)c2ccc(Cl)cc2)cc1` is 76.2%.
On to `CC(C)CCN(CCCNc1c2c(nc3cc(Cl)ccc13)CCCC2)CCC(C)C`, for which the growth was 80.1%.
Still for that read-out and setting: the figure for `FC(F)(F)c1ccc(-c2ncc(-c3ccc(C(F)(F)F)cc3)c(NCc3cc(C(F)(F)F)cc(C(F)(F)F)c3)n2)cc1` is 53.9%; for `CC(=O)CS(C)(=O)=O` it is 106%; for `COc1ccc(-c2csc(-c3cc(Cl)cc(Cl)c3Cl)n2)cc1` it is 111%.
Take `Cc1nnc2c3nnc(-c4ccc(Cl)cc4)n3c3ccccc3n12`: the growth is 97.2%.
Still for that read-out and setting: the figure for `O=C(C=P(c1ccccc1)(c1ccccc1)c1ccccc1)c1ccc(Br)cc1` is 97.9%; for `COc1cc(C2=Nc3c/c(=C\c4c(O)[nH]c5ccc(Cl)cc45)ccc3=N2)cc(OC)c1OC` it is -6.36% (active); for `NC(=O)c1ccc(Br)o1` it is 96.8%.
`C(=C\c1nc2ccccc2s1)/c1ccc(N2CCOCC2)s1`: the growth is 82.5%.
Same read-out and setting: the figure for `COc1ccc(-c2nnc(N3CCN(C(=O)CN4CCN(c5ccc(Cl)cc5)CC4)CC3)nc2-c2ccc(OC)cc2)cc1` is 70.8%; for `Cc1ccc(C2C=C(c3ccc(Cl)cc3)N=C3SC=CN32)c(Br)c1` (stereo not drawn) it is 93.1%; for `N#CCC1CCCC1` it is 96.3%.
The same measure, in the same setting: the figure for `FC(F)(F)c1ccc(-c2cnc(Cl)nc2NC2CCCCCC2)cc1` is 40.1%; for `Oc1ccccc1-c1nnc(Cn2c(Cc3cccc4ccccc34)nc3ccccc32)o1` it is 103%; for `CCOC(=O)c1cc2c(n1Cc1cc(OC)cc(OC)c1)-c1oncc1CC2` it is 33.7%.
As to `COc1ccc(-c2nnc(SC/C(=N\O)c3ccccc3)o2)cc1`, the growth was 97.2%.
For the compound `CCOCC[P+](c1ccccc1)(c1ccccc1)c1ccccc1`, the growth was 72.5%.
In the case of `CCN(CC)CC(O)CNc1ccnc2cc(Cl)c(Cl)cc12` (stereo not drawn), the growth was 86.1%.
With `COc1cccc(C(=O)NNc2nc(N3CCN(C4CCCCC4)CC3)nc(N3CCN(C(c4ccccc4)c4ccccc4)CC3)n2)c1`, the growth is 53%.
The same measure, in the same setting: the figure for `COc1ccc(CCc2nc3cc(-c4c(C)noc4C)ccc3n2CCN2CCOCC2)cc1` is 60.8%; for `Nc1ccc(C2=CC(c3ccc(Cl)cc3)N3C=CSC3=N2)cc1` (stereo not drawn) it is -90.9% (active); for `CN(C)Cc1cccs1` it is 103%.

The subject of another assay is COLO 205 colon. The description is as above. The following applies: 10 µM.
Turning to `COc1ccc(-n2nnc3c(sc4ccccc43)c2=O)cc1`, the growth was 80.7%.
`Nc1ncc(-c2ccc(C(F)(F)F)cc2)c(NC2CCCCCC2)n1`: the growth is 38.5%.
On the same count and under the same terms, the figure for `CC(C)(C)CC(C)(C)c1ccc(O)c(Cc2ccc(Cl)cc2Cl)c1` is -71.4% (active); for `CC(=O)Nc1ccc2c(c1)C(N1CC3CCC(CC3)C1)c1ccccc1-2` (stereo not drawn) it is 68.6%; for `O=C(CCl)N1c2ccccc2Sc2ccc3ccccc3c21` it is -76.3% (active).
Still for that read-out and setting: the figure for `CCOc1nc(-c2ccccc2)cc2c(O)c(C(=O)NC(C)C)[nH]c(=O)c12` is 118%; for `CN1/C(=C\C(I)C(I)C2=[N+](C)c3ccccc3C2(C)C)C(C)(C)c2ccccc21` (stereo not drawn) it is -20.6% (active); for `COc1ccc(-c2csc(NC(=O)CO[N+](=O)[O-])n2)cc1` it is 89.1%.
Same read-out and setting: the figure for `CCCCc1ccc(NC(=O)N(CCCl)N=O)cc1` is 101%; for `CCCCOCCOCCOCc1cc2c(cc1Br)OCO2` it is 107%; for `Nc1nc2c(ncn2C2OC3COP(=O)(O)OC4C(COP(=O)(O)OC2C3O)OC(n2cnc3c(N)ncnc32)C4O)c(=O)[nH]1` (stereo not drawn) it is 98.1%.
On to `O=[N+]([O-])c1ccc(-c2nc(-c3ccccc3)c(-c3ccccc3)n2-c2ccccc2)cc1`, for which the growth is 68.1%.
Regarding `O=C1CC[C@@H](C(=O)N[C@H]2CSSC[C@@H](C(=O)N/C=C/c3ccc(O)cc3)NC(=O)[C@H](Cc3ccccc3)NC(=O)[C@@H]3CCCN3C(=O)[C@@H]3CCCN3C2=O)N1`, the growth was 102%.
The same measure, in the same setting: the figure for `CCCCCc1cc[n+](CC(=O)c2ccc(Cl)cc2)cc1` is 80.5%.
On the same count and under the same terms, the figure for `CC(C)CCN(CCCNc1c2c(nc3cc(Cl)ccc13)CCCC2)CCC(C)C` is 32.6%; for `FC(F)(F)c1ccc(-c2ncc(-c3ccc(C(F)(F)F)cc3)c(NCc3cc(C(F)(F)F)cc(C(F)(F)F)c3)n2)cc1` it is 74.9%; for `CC(=O)CS(C)(=O)=O` it is 106%.
Still for that read-out and setting: the figure for `COc1ccc(-c2csc(-c3cc(Cl)cc(Cl)c3Cl)n2)cc1` is 91.6%.
With `Cc1nnc2c3nnc(-c4ccc(Cl)cc4)n3c3ccccc3n12`, the growth is 111%.
For the compound `O=C(C=P(c1ccccc1)(c1ccccc1)c1ccccc1)c1ccc(Br)cc1`, the growth was 96%.
As for `COc1cc(C2=Nc3c/c(=C\c4c(O)[nH]c5ccc(Cl)cc45)ccc3=N2)cc(OC)c1OC`, the growth is -41.1% (active).
In the case of `NC(=O)c1ccc(Br)o1`, the growth was 103%.
On the same count and under the same terms, the figure for `C(=C\c1nc2ccccc2s1)/c1ccc(N2CCOCC2)s1` is 94.8%; for `COc1ccc(-c2nnc(N3CCN(C(=O)CN4CCN(c5ccc(Cl)cc5)CC4)CC3)nc2-c2ccc(OC)cc2)cc1` it is 59.2%; for `N#CCC1CCCC1` it is 109%.
As to `FC(F)(F)c1ccc(-c2cnc(Cl)nc2NC2CCCCCC2)cc1`, the growth was 22%.
Turning to `Oc1ccccc1-c1nnc(Cn2c(Cc3cccc4ccccc34)nc3ccccc32)o1`, the growth was 110%.
On to `CCOC(=O)c1cc2c(n1Cc1cc(OC)cc(OC)c1)-c1oncc1CC2`, for which the growth is 1.38% (active).
Take `COc1ccc(-c2nnc(SC/C(=N\O)c3ccccc3)o2)cc1`: the growth was 110%.
Still for that read-out and setting: the figure for `CCOCC[P+](c1ccccc1)(c1ccccc1)c1ccccc1` is 44.5%; for `CCN(CC)CC(O)CNc1ccnc2cc(Cl)c(Cl)cc12` (stereo not drawn) it is 78.1%.
In the case of `COc1cccc(C(=O)NNc2nc(N3CCN(C4CCCCC4)CC3)nc(N3CCN(C(c4ccccc4)c4ccccc4)CC3)n2)c1`, the growth is 14.2%.
On to `COc1ccc(CCc2nc3cc(-c4c(C)noc4C)ccc3n2CCN2CCOCC2)cc1`, for which the growth is 5.86% (active).
On to `Nc1ccc(C2=CC(c3ccc(Cl)cc3)N3C=CSC3=N2)cc1` (stereo not drawn), for which the growth was -85.1% (active).
For the compound `CN(C)Cc1cccs1`, the growth is 107%.
